Measured values: PubChem BioAssay (EPA / NIEHS)
The source made the active and inactive calls. Rule for the calls: active = hit-call score of the fitted dose curve at least 0.9, where 1 is the maximum; inactive = score below 0.9.

Key:
[1] = CEETOX_H295R_11DCORT: CeeTox H295R High-throughput Steroidogenesis Assay for 11-Deoxycortisol (11DCORT) (AID 2283432); settings: actives raise or lower the signal;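 for AC50: 11-deoxycortisol secreted into the medium measured by LC-MS/MS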
Procedure, shortened: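 Steroidogenesis in human H295R cells: 48 h chemical exposure after forskolin priming, 11-deoxycortisol measured by LC-MS/MS.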

[2] = CEETOX_H295R_OHPREG: CeeTox H295R High-throughput Steroidogenesis Assay for OH-Pregnenolone (OHPREG) (AID 2283434); settings: actives raise or lower the signal
Procedure, shortened: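 Hormone levels in spent medium were measured by tandem mass spectrometry following liquid-liquid extraction. Cells (H295R) had been forskolin-stimulated (10 uM, 48 h) before a 48 h chemical exposure at 0.1% DMSO, with activity fitted in both directions against DMSO.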

[3] = CEETOX_H295R_OHPROG: CeeTox H295R High-throughput Steroidogenesis Assay for OH-Progesterone (OHPROG) (AID 2283435); settings: actives raise or lower the signal;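 for AC50: human adrenal H295R cells primed 48 h with 10 µM forskolin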
Procedure, shortened: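 H295R adrenal cells prestimulated 48 h with 10 uM forskolin, then exposed 48 h to chemical (0.1% DMSO final). 17alpha-hydroxyprogesterone in medium quantified by HPLC-MS/MS; bidirectional fit versus DMSO, with MTT viability measured in the same wells.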

[4] = CEETOX_H295R_ANDR: CeeTox H295R High-throughput Steroidogenesis Assay for Androstenedione (ANDR) (AID 2283436); settings: actives raise or lower the signal
Procedure, shortened: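 Read-out is androstenedione secreted into medium, measured by tandem mass spectrometry after liquid-liquid extraction. Cells were H295R, dosed for 48 h per modified OECD 456; activity fitted in both directions relative to DMSO.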

[5] = CEETOX_H295R_CORTIC: CeeTox H295R High-throughput Steroidogenesis Assay for Corticosterone (CORTIC) (AID 2283437); settings: actives raise or lower the signal;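 note: corticosterone secreted into medium quantified by mass spectrometry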;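 for AC50: human H295R adrenal cells prestimulated with forskolin before chemical exposure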
Procedure, shortened: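 Corticosterone secreted into medium is measured by reverse-phase HPLC with tandem MS following liquid-liquid extraction. Cells are forskolin-stimulated (10 uM, 48 h) before 48 h test exposure; activity fitted in both directions against DMSO.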

[6] = CEETOX_H295R_CORTISOL: CeeTox H295R High-throughput Steroidogenesis Assay for Cortisol (AID 2283438); settings: actives raise or lower the signal;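 note: cortisol secreted into medium quantified by LC-MS/MS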
Procedure, shortened: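 Forskolin-primed H295R cells (10 uM, 48 h) treated 48 h with test chemical in 0.1% DMSO. Cortisol in medium quantified by MTBE extraction and HPLC-MS/MS; bidirectional fit vs DMSO, MTT viability in same wells.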

[7] = CEETOX_H295R_DOC: CeeTox H295R High-throughput Steroidogenesis Assay for DOC (AID 2283439); settings: actives raise or lower the signal
Procedure, shortened: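 H295R cells prestimulated 48 h with 10 uM forskolin, then exposed 48 h to test chemical (0.1% DMSO final). Medium 11-deoxycorticosterone measured by HPLC-MS/MS after MTBE extraction; bidirectional fit vs DMSO, viability checked by MTT in same wells.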

[8] = CEETOX_H295R_ESTRADIOL: CeeTox H295R High-throughput Steroidogenesis Assay for Estradiol (AID 2283440); settings: actives raise or lower the signal;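 note: estradiol secreted into medium quantified by LC-MS/MS after dansyl derivatisation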
Procedure, shortened: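 H295R cells pre-stimulated 48 h with 10 uM forskolin, then exposed 48 h to chemical in 0.1% DMSO. Medium estradiol quantified by MTBE extraction, dansyl derivatisation and HPLC-MS/MS; bidirectional fit versus DMSO; MTT viability required >/=70%.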

[9] = CEETOX_H295R_ESTRONE: CeeTox H295R High-throughput Steroidogenesis Assay for Estrone (AID 2283441); settings: actives raise or lower the signal;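 note: estrone secreted into medium measured by LC-MS/MS after dansyl derivatization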;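 for AC50: human adrenal H295R cells prestimulated with forskolin for two days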
Procedure, shortened: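 H295R cells prestimulated 48 h with 10 uM forskolin, then exposed 48 h to chemicals in 0.1% DMSO final; estrone in medium extracted with MTBE, dansyl-derivatized, quantified by HPLC-MS/MS; bidirectional fitting versus DMSO, viability by MTT.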

[10] = CEETOX_H295R_PROG: CeeTox H295R High-throughput Steroidogenesis Assay for Progesterone (PROG) (AID 2283442); settings: actives raise or lower the signal;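 for AC50: human H295R adrenal cells primed with 10 µM forskolin before dosing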
Procedure, shortened: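 H295R adrenal cells prestimulated 48 h with 10 uM forskolin, then exposed 48 h to test chemical in 0.1% DMSO. Progesterone in medium quantified by HPLC-MS/MS after MTBE extraction; viability checked by MTT in same wells.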

[11] = read-out: Tumor necrosis factor receptor superfamily member 6 (Homo sapiens) (UniProt P25445); experiment: LTEA_HepaRG_FAS: Life Technologies and Expression Analysis (LTEA) Assay for Fas cell surface death receptor (FAS) using HepaRG (AID 2283447); settings: mRNA level, 48 h; actives raise or lower the signal
Procedure, shortened: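 FAS transcript level was measured by TaqMan qRT-PCR against three housekeeping genes after 48 h chemical exposure. Cells were HepaRG, 0.5% DMSO vehicle, with a top concentration of 100 uM and half-log dilutions over eight points, in duplicate.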

[12] = read-out: Fatty acid synthase (Homo sapiens) (UniProt P49327); experiment: LTEA_HepaRG_FASN: Life Technologies and Expression Analysis (LTEA) Assay for Fatty Acid Synthase (FASN) using HepaRG (AID 2283448); settings: mRNA level, 48 h; actives raise or lower the signal
Procedure, shortened: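 Differentiated HepaRG cells in serum-free induction medium exposed 48 h in duplicate to eight half-log concentrations, top 100 uM, 0.5% DMSO. FASN mRNA by qRT-PCR normalised to ACTB, GAPDH, POLR2A; bidirectional fit versus DMSO.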

[13] = read-out: Cyclin D2 (CCND2), CCND2 (gene 894); experiment: LTEA_HepaRG_CCND2: Life Technologies and Expression Analysis (LTEA) Assay for Cyclin D2 (CCND2) using HepaRG (AID 2283449); settings: mRNA level, 48 h; actives raise or lower the signal
Procedure, shortened: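 Read-out is CCND2 mRNA level measured by qRT-PCR in human HepaRG liver cells and normalised to three housekeeping genes. Chemicals were applied for 48 h at up to 100 uM, with gain or loss fitted relative to 0.5% DMSO.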

[14] = read-out: Cyclin Dependent Kinase Inhibitor 1A (CDKN1A), CDKN1A (gene 1026); experiment: LTEA_HepaRG_CDKN1A: Life Technologies and Expression Analysis (LTEA) Assay for Cyclin Dependent Kinase Inhibitor 1A (CDKN1A) using HepaRG (AID 2283450); settings: mRNA level, 48 h; actives raise or lower the signal
Procedure, shortened: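 Differentiated HepaRG cells in serum-free induction medium, exposed 48 h in duplicate to eight half-log concentrations up to 100 uM in 0.5% DMSO. mRNA measured by TaqMan qRT-PCR, normalized to ACTB, GAPDH, POLR2A; bidirectional fit versus DMSO.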

[15] = read-out: Cyclin D1 (CCND1), CCND1 (gene 595); experiment: LTEA_HepaRG_CCND1: Life Technologies and Expression Analysis (LTEA) Assay for Cyclin D1 (CCND1) using HepaRG (AID 2283451); settings: mRNA level, 48 h; actives raise or lower the signal;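 for AC50: TaqMan qRT-PCR transcript level normalised to ACTB GAPDH and POLR2A housekeeping genes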
Procedure, shortened: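 Differentiated HepaRG cells exposed 48 h in serum-free induction medium to eight half-log concentrations from 100 uM top, 0.5% DMSO, duplicates. CCND1 mRNA measured by Fluidigm TaqMan qRT-PCR, normalised to ACTB, GAPDH, POLR2A; bidirectional fit.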

[16] = read-out: catalase (CAT), CAT (gene 847); experiment: LTEA_HepaRG_CAT: Life Technologies and Expression Analysis (LTEA) Assay for catalase (CAT) using HepaRG (AID 2283452); settings: mRNA level, 48 h; actives raise or lower the signal;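 for AC50: TaqMan qRT-PCR signal normalized to ACTB GAPDH and POLR2A housekeeping genes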
Procedure, shortened: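 Expression of CAT was quantified by TaqMan qRT-PCR with ACTB/GAPDH/POLR2A normalization after 48 h chemical exposure of HepaRG. Eight-point half-log series, top 100 uM, in 0.5% DMSO; gain or loss fitted against vehicle.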

[17] = read-out: flavin-containing dimethylaniline monooxygenases 3 (FMO3), FMO3 (gene 2328); experiment: LTEA_HepaRG_FMO3: Life Technologies and Expression Analysis (LTEA) Assay for flavin-containing dimethylaniline monooxygenases 3 (FMO3) using HepaRG (AID 2283453); settings: mRNA level, 48 h; actives raise or lower the signal
Procedure, shortened: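 Differentiated HepaRG cells in serum-free induction medium, exposed 48 h in duplicate to 8 half-log concentrations up to 100 uM in 0.5% DMSO. FMO3 mRNA by qRT-PCR, normalized to ACTB, GAPDH, POLR2A; bidirectional fit vs DMSO.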

[18] = read-out: Cytochrome P450 (CYP1A1), CYP1A1 (gene 1543); experiment: LTEA_HepaRG_CYP1A1: Life Technologies and Expression Analysis (LTEA) Assay for Cytochrome P450 (CYP1A1) using HepaRG (AID 2283454); settings: mRNA level, 48 h; actives raise or lower the signal
Procedure, shortened: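 Differentiated human HepaRG cells, after 48 h plating, exposed in duplicate for 48 h in serum-free induction medium to 8 half-log concentrations up to 100 uM in 0.5% DMSO. CYP1A1 mRNA by qRT-PCR, normalized to ACTB/GAPDH/POLR2A; bidirectional fit versus DMSO.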

[19] = read-out: CFLAR gene, CFLAR (gene 8837); experiment: LTEA_HepaRG_CFLAR: Life Technologies and Expression Analysis (LTEA) Assay for CFLAR gene using HepaRG (AID 2283455); settings: mRNA level, 48 h; actives raise or lower the signal
Procedure, shortened: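 HepaRG, 48 h exposure, 8-pt conc-response (100 uM top, half-log), 0.5% DMSO vehicle, duplicates. CFLAR expression by qRT-PCR; ACTB/GAPDH/POLR2A normalization; gain or loss fit vs DMSO baseline.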

[20] = read-out: Forkhead box O1 (FOXO1), FOXO1 (gene 2308); experiment: LTEA_HepaRG_FOXO1: Life Technologies and Expression Analysis (LTEA) Assay for Forkhead box O1 (FOXO1) using HepaRG (AID 2283456); settings: mRNA level, 48 h; actives raise or lower the signal
Procedure, shortened: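 Readout is FOXO1 transcript level by multiplexed qRT-PCR against three housekeeping genes, curve-fitted in both directions relative to 0.5% DMSO vehicle. Human HepaRG cultures received chemicals for 48 h, up to 100 uM in half-log steps.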

Measured: AC50

Chain of Fatty acid synthase (Homo sapiens) (P49327 whole entry, looked up): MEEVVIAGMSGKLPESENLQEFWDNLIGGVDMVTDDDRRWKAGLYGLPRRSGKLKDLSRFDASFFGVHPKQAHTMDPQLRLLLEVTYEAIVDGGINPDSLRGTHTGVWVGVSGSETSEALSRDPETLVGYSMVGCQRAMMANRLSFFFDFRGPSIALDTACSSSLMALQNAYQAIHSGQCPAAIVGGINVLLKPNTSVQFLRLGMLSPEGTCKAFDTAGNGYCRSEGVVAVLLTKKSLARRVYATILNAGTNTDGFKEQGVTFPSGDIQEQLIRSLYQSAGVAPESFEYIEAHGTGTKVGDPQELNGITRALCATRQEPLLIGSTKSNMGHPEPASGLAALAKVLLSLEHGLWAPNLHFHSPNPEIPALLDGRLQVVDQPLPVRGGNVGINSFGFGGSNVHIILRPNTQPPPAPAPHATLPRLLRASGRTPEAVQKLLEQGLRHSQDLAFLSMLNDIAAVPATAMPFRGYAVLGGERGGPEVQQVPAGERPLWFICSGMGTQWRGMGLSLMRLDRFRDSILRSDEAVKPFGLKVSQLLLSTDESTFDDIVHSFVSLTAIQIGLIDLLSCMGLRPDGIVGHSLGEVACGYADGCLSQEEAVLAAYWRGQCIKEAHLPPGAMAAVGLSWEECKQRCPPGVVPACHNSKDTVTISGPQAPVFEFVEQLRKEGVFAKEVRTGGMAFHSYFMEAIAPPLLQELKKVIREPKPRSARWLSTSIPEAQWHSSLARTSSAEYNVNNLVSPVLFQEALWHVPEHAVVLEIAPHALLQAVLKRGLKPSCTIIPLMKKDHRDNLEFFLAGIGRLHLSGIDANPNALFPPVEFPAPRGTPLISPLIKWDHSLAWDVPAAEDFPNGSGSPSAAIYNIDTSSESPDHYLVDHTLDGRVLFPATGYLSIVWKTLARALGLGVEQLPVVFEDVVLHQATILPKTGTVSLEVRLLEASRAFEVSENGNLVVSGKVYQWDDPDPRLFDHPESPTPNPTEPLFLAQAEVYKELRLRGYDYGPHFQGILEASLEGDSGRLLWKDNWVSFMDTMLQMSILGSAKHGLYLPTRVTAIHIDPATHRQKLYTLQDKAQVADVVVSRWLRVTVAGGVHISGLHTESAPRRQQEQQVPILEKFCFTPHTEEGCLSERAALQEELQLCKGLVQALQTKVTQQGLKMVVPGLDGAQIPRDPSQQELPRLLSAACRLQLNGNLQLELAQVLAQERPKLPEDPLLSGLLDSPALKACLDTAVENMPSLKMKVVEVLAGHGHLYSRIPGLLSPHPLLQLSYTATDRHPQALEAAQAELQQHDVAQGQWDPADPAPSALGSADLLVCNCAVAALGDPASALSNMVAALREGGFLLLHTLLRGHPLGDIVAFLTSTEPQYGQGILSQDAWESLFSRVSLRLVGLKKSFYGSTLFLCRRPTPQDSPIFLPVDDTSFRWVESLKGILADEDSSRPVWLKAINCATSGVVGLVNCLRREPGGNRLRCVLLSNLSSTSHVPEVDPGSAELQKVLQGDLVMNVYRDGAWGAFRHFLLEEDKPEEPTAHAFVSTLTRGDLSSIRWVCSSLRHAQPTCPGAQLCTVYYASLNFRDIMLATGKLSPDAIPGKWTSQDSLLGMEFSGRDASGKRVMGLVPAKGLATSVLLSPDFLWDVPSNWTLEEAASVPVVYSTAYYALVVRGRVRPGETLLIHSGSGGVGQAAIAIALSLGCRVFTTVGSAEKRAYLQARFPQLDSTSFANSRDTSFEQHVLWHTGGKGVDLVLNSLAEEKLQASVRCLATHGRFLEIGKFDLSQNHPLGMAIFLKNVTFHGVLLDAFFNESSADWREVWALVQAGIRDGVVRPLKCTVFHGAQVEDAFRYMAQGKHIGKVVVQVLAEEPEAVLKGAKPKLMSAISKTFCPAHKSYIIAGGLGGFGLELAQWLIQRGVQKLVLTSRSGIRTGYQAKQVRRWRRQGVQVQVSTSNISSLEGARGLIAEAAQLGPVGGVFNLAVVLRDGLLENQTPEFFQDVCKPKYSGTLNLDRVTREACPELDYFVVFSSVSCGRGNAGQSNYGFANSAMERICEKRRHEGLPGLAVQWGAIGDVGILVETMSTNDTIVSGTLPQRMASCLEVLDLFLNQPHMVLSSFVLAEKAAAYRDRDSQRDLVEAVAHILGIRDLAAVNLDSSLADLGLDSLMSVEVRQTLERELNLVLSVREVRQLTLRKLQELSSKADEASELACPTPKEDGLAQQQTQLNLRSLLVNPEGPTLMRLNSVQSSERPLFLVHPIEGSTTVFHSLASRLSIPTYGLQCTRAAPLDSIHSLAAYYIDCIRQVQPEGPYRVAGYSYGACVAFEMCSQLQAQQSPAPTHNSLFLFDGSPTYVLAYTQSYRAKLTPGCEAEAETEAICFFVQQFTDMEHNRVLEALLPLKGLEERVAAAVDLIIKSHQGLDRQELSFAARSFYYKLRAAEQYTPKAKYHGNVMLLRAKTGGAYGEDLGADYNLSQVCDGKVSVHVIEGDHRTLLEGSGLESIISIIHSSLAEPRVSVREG

COc1cc([N+](=O)[O-])ccc1N
active: [3] 15.1 µM | [7] 23.8 µM | [10] 24.2 µM
inactive: [1] | [2] | [4] | [5] | [6] | [8] | [9]

CC(C)CCOCCC(C)C
inactive: [1] | [2] | [3] | [4] | [5] | [6] | [7] | [8] | [9] | [10]

CN(Cc1cnc2nc(N)nc(N)c2n1)c1ccc(C(=O)N[C@@H](CCC(=O)O)C(=O)O)cc1
active: [12] 3.33 µM
inactive: [11] | [13] | [14] | [15] | [16] | [17] | [18] | [19] | [20]

CN(C)CCOC(c1ccccc1)c1ccccc1
inactive: [11] | [14] | [15] | [16] | [17] | [19] | [20]
active: [12] 50 µM

Cc1cccc2c1ccc1ccccc12
inactive: [1] | [2] | [3] | [4] | [5] | [6] | [7] | [8] | [9] | [10]

CCCCC=O
inactive: [11] | [12] | [13] | [14] | [15] | [16] | [17] | [18] | [19] | [20]

CS(=O)(=O)c1ccc([C@@H](CC2CCCC2)C(=O)Nc2cnccn2)cc1Cl
active: [12] 50 µM | [14] 50 µM | [16] 83.3 µM | [17] 78.6 µM
inactive: [11] | [15] | [19] | [20]

CC(C)(C)c1ccc(O)c(O)c1
inactive: [1] | [2] | [3] | [5] | [7]
active: [6] 50 µM | [10] 32.3 µM

CCCCC(CC)C(=O)O (stereo not given)
active: [18] 50 µM
inactive: [11] | [12] | [14] | [15] | [16] | [19]

CC(C)(c1ccc(Oc2ccc(N)cc2)cc1)c1ccc(Oc2ccc(N)cc2)cc1
active: [1] 0.249 µM | [2] 0.0361 µM | [3] 0.235 µM | [4] 0.234 µM | [5] 0.229 µM | [6] 0.401 µM | [7] 0.2 µM | [10] 0.134 µM
inactive: [8] | [9]

CCCCCCCCCCCCOS(=O)(=O)O
inactive: [11] | [13] | [14] | [15] | [19] | [20]
active: [12] 80.7 µM | [17] 85.6 µM | [18] 61.6 µM

C[C@]12CC[C@@H]3c4ccc(O)cc4CC[C@H]3[C@@H]1C[C@@H](O)[C@@H]2O
inactive: [1] | [3] | [5] | [6] | [10]
active: [2] 31.8 µM | [7] 25.8 µM

Clc1ccc(Nc2nnc(Cc3ccncc3)c3ccccc23)cc1
active: [5] 2.38 µM | [6] 3.2 µM | [8] 2.39 µM | [9] 4.2 µM
inactive: [1] | [2] | [3] | [7] | [10]

Cc1[nH]nc2c1N=C(c1ccccc1Cl)c1cc([N+](=O)[O-])ccc1N2
inactive: [13] | [14]
active: [11] 4.11 µM | [12] 7.35 µM | [15] 1.22 µM | [16] 16.1 µM | [17] 9.1 µM | [18] 81.8 µM | [19] 12.9 µM | [20] 5.4 µM

CC(=O)Nc1ccc(O)cc1
inactive: [11] | [12] | [13] | [14] | [15] | [16] | [17] | [19] | [20]
active: [18] 50 µM
